Source: PubChem BioAssay
PfHsp40 yeast = rescue of yeast from PfHsp40 toxicity, primary screen, S. cerevisiae, ATP luminescence; S. cerevisiae expressing PfHsp40, growth rescue; AID 504582, 2011; actives 0.68% (n = 340,000); growth rescue, % at 12.5 µM; in the data active = growth rescue above about 28%, passing the limit was not always enough;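 note: yeast W303a lacking pdr1 and pdr3 grown in galactose medium; growth measured after three days at 30 °C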
Sa RN4220 lethal = growth inhibition of S. aureus RN4220, primary screen, OD600; 16 h; inhibition, % (no concentration beside the values); actives 0.33% (n = 330,000); in the data active = inhibition above about 85%;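 note: plate controls were untreated cells for no effect and reference antibiotic for full effect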
PrP UTR inh = inhibition of PrP 5' UTR reporter expression | cell-based PrP 5' UTR mRNA reporter, plate reader | inhibition, % (concentration not given with the values) | actives 0.35% (n = 340,000); in the data active = inhibition above about 52%; note: 0 = median of the neutral control wells
ugtP null kill = growth inhibition of ugtP-null S. aureus, primary screen, RN4220 ugtP deletion, OD600. AID 1259309, 2017. actives 0.54% (n = 330,000). 16 h. growth inhibition, % (no concentration beside the values); in the data active = growth inhibition above about 68%;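 note: plate controls were untreated wells for no effect and antibiotic for full effect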
TcdB GH inh = TcdB glycohydrolase inhibitors, primary screen, biochemical, single point, plate reader | actives 0.24% (n = 350,000) | TcdB glycohydrolase enzymatic assay | inhibition, % at 9.99 µM | AID 652162, 2013; in the data active = inhibition above about 10%
Target sequence (P18177 whole entry, looked up): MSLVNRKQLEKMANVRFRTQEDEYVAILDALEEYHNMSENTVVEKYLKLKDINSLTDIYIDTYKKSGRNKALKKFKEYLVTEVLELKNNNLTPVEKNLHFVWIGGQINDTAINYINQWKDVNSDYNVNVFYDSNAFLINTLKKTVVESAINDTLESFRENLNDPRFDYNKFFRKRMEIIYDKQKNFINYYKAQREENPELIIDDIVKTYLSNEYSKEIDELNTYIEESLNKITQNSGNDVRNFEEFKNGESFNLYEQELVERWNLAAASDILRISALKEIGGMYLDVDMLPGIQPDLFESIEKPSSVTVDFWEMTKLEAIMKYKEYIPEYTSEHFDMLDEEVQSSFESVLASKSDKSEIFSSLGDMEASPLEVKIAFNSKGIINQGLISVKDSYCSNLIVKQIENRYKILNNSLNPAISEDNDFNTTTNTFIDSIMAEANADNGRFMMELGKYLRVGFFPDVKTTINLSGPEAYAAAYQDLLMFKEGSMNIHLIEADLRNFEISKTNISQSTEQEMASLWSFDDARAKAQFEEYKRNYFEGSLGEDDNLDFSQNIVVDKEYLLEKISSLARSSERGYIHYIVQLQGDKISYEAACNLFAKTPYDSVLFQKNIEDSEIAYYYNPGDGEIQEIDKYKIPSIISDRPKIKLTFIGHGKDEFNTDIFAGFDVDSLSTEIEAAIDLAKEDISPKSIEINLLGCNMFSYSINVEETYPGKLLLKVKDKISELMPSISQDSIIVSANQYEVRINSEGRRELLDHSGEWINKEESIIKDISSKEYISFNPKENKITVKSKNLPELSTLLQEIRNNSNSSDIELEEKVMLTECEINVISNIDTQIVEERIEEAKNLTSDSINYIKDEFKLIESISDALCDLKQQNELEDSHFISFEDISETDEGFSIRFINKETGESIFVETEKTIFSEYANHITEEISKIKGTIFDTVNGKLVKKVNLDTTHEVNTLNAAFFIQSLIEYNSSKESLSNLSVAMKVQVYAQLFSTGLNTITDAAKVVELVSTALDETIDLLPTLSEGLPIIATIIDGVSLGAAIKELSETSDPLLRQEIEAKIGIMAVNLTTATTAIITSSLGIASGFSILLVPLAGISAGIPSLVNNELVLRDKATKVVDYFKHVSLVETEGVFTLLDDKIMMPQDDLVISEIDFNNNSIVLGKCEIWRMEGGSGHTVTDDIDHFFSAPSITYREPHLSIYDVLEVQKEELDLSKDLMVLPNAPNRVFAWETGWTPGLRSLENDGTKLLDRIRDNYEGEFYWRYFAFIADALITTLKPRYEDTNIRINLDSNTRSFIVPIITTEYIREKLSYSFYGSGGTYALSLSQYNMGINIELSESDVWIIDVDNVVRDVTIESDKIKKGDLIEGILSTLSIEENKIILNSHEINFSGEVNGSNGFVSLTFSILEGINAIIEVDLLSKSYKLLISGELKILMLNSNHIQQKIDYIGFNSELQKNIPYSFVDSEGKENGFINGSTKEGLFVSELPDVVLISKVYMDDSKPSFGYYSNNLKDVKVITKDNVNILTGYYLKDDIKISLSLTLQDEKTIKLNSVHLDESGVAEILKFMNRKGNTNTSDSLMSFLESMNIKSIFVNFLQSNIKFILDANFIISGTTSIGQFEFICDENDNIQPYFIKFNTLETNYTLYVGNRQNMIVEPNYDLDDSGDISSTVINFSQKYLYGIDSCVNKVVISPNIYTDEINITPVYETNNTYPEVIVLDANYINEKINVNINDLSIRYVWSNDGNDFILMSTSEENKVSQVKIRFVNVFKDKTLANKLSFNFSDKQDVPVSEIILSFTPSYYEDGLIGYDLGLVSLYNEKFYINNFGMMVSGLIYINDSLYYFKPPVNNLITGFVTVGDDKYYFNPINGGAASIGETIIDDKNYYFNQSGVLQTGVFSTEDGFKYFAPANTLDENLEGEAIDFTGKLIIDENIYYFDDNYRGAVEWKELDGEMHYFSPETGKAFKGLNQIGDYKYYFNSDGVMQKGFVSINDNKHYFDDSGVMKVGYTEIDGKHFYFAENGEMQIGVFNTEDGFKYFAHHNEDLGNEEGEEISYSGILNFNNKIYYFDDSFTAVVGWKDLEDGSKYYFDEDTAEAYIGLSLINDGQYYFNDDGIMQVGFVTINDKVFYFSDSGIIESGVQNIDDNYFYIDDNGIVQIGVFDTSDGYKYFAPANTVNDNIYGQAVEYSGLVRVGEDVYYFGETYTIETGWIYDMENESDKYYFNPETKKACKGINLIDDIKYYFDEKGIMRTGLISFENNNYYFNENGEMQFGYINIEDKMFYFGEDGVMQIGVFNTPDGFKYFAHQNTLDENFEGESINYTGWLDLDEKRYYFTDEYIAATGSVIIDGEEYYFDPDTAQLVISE
* = called active by the depositor; . = no result given; ! = a repeat was not active. This is a sample that favours compounds with a hit; in the whole collection about 1.2% have one here.

SMILES | PfHsp40 yeast | Sa RN4220 lethal | PrP UTR inh | ugtP null kill | TcdB GH inh
CC(C)(C)c1cc(Cl)c(O)c(NC(=S)NC(=O)c2cccnc2)c1 | 2 | 35 | -20 | 14 | 10*
C[C@H](NS(=O)(=O)c1c(Cl)cccc1Cl)C(=O)NNC(=O)COc1ccccc1F | 50* | 3 | 1 | 0 | -1
COc1ccccc1CNC(=O)C[C@H]1CC[C@@H]2[C@H](COC[C@H](O)CN2C(=O)Nc2ccc(F)cc2)O1 | . | . | . | . | -3
O=C(c1ccc2c(c1)N(Cc1ccccc1)C(=O)c1ccccc1S2)N1CCCC1 | 0 | 4 | -32 | -1 | 34*
COc1cc(OC)c(OC)cc1/C=N/n1c(-c2n[nH]c3c2CCC3)n[nH]c1=S | 28* | . | -10 | . | 3
Cc1cc(C(=O)NN=Cc2sc(N3CCOCC3)nc2-c2ccccc2)c(C)o1 | . | 94* | . | 95* | .
COc1ccc(N=Nc2c(C)[nH]c3ccccc23)cc1 | 1 | -2 | -51 | 82* | 2
CC(C)C1S/C(=N/N=Cc2ccco2)NC1=O (stereo not drawn) | . | 6 | . | 1 | .
CCCn1c(=O)c(C(=O)NCc2ccccc2)c(O)c2ccccc21 | -1 | . | -24 | . | 1
C[C@@H]1CCCCO[C@@H](CN(C)S(=O)(=O)c2cn(C)cn2)[C@H](C)CN([C@@H](C)CO)C(=O)c2cc(NS(C)(=O)=O)ccc2O1 | . | . | . | . | 1
C[C@@H]1CN([C@H](C)CO)S(=O)(=O)c2ccc(-c3ccc(C#N)cc3)cc2O[C@H]1CN(C)C | . | . | . | . | 1
COc1ccc(CNC(=O)c2cccs2)cc1 | -2 | 3 | -25 | -4 | .
Nc1ncnc2[nH]c(=S)[nH]c12 | -1 | -3 | -7 | -6 | 15*
NC(=O)CSc1nc2c(c(=O)n1-c1ccccc1)C1(CCCCC1)Cc1ccccc1-2 | 0 | -7 | -11 | 90* | 1
Cc1cc(CNC(=O)COC(=O)c2ccc(Cl)c(N)c2)cc(C)c1O | 105* | 0 | -14 | 1 | 2
CNC(CC(C)C)C(=O)NC1C(=O)NC(CC(N)=O)C(=O)NC2C(=O)NC3C(=O)NC(C(=O)NC(C(=O)O)c4cc(O)cc(O)c4-c4cc3ccc4O)C(O)c3ccc(c(Cl)c3)Oc3cc2cc(c3OC2OC(CO)C(O)C(O)C2OC2C[C@](C)(N)C(O)C(C)O2)Oc2ccc(cc2Cl)C1O (stereo partly drawn) | -1 | 101* | 53 | 100* | 1
CCOc1ccc(NC(=O)Nc2cc(OCC(F)(F)F)cc(OCC(F)(F)F)c2)cc1 | 1 | -4 | -20 | -42 | 1
O=C(NCCCn1ccnc1)Nc1ccc(Cl)c(Cl)c1 | 46* | -8 | -35 | -21 | .
COC(=O)c1ccc(C23CC4(C2)[C@H](CN(Cc2ccc(C(F)(F)F)cc2)[C@@H]4c2ccccc2)C3c2ccc(Cl)nc2)cc1 (stereo partly drawn) | . | . | . | . | 12*
Cc1noc(C)c1NC(=O)N(C)C[C@@H]1Oc2ccc(NC(=O)Nc3ccccc3)cc2CC(=O)N([C@@H](C)CO)C[C@H]1C | . | . | . | . | 0
COc1cc(C=NN(C)C)cc(Br)c1O | . | 4 | . | 10 | .
CC(C)Oc1ccccc1C1CC(=O)Nc2cc3c(cc21)OCCO3 (stereo not drawn) | 0 | 0 | 61* | -6 | .
O=C(Oc1ccc(C=NNC(=O)c2ccccn2)cc1)c1cccc(F)c1 | . | 1 | . | 2 | .
CC1(C)Cc2nc(Cl)c(C#N)cc2CO1 | -1 | 1 | -32 | -2 | 10*
C#CCOCCOCCOCCNc1nc(N2CCN(C(=O)CCCCCCCCCCNC(=O)[C@@H](CCSC)n3cc(CCO)nn3)CC2)nc(N2CCN(C(=O)CCCCCCCCCCNC(=O)[C@H](CO)n3cc(CCCCCN)nn3)CC2)n1 | 85* | . | -19 | . | .
SMILES | PfHsp40 yeast | Sa RN4220 lethal | PrP UTR inh | ugtP null kill | TcdB GH inh
O=C(CSc1nnc(-c2ccccc2)c(-c2ccccc2)n1)Nc1ccc(Br)cn1 | 0 | 1 | -10 | 88* | 0
C=CCN(CC=C)S(=O)(=O)c1ccc(NC(=S)NC(=O)c2ccc(-c3ccccc3)cc2)cc1 | 0 | 2 | -18 | -1 | .
O=c1c2ccccc2nc(/C=C/c2ccc([N+](=O)[O-])o2)n1CCCO | 0 | 114* | 1 | 99* | .
O=C(NN=Cc1coc2ccccc2c1=O)c1cc(Br)ccc1O | . | 5 | . | 7 | .
C=CCN=C1NN=C(c2cc(C)n(CCOC)c2C)CS1 | 0 | 6 | 46 | 2 | 0
CCCC(=O)NC(c1ccc(N(C)C)cc1)c1ccc2cccnc2c1O (stereo not drawn) | 410* | . | 37 | . | 3
CC(C)NS(=O)(=O)c1ccc(Oc2ncc(C(F)(F)F)cc2Cl)cc1 | 0 | 4 | -18 | -4 | .
Cc1ccc(/C=C2\SC(=S)N(NS(=O)(=O)c3ccc(C)cc3)C2=O)cc1 | -1 | 62 | -8 | 38 | 1
C[C@@H]1CCCCO[C@H](CN(C)Cc2ccncc2)[C@@H](C)CN([C@@H](C)CO)C(=O)c2cc(N(C)C)ccc2O1 | . | . | . | . | -7
Cc1ccc(C(C)C)c(OCc2nn(CC(=O)c3ccc(Cl)cc3)c3[n+]2CCCCC3)c1 | 0 | 100* | -10 | 99* | 5
CCc1ccc(N2CN=c3sc(=Cc4ccccc4)c(=O)n3C2)cc1 | . | 5 | . | -3 | .
CCOC(=O)c1cc(CC)sc1NC(=O)C(c1ccccc1)c1ccccc1 | -2 | 0 | -18 | 89* | .
CS(=O)(=O)Nc1cccc(C2=NN(C(=O)c3ccccc3)C(c3cccs3)C2)c1 (stereo not drawn) | 0 | 4 | -9 | 11 | 13*
Cc1nn(-c2ccccc2)c2c1C1(C(=O)N(C(C)C)c3ccccc31)C(C#N)=C(N)O2 (stereo not drawn) | -1 | 92* | -17 | 67 | .
O=C(CN1CCN(c2ccccc2)CC1)NN=Cc1cccc(F)c1 | . | 5 | . | 5 | .
Cc1noc(C)c1S(=O)(=O)Nc1ccc2c(c1)C(=O)N([C@H](C)CO)C[C@H](C)[C@H](CN(C)C(=O)Nc1ccc(F)cc1)OCCCC[C@H](C)O2 | . | . | . | . | 0
CCCNC1=C(N(C(C)=O)c2cccc(F)c2)C(=O)c2ccccc2C1=O | 49* | 22 | 34 | 20 | 3
COc1cc(O)c(CC=C(C)C)c(O)c1C(=O)CCc1ccc(O)cc1 | 210* | 73 | -11 | 92* | 1
C[C@@H]1CN([C@H](C)CO)C(=O)c2cccc(N(C)C)c2O[C@@H]1CN(C)C(=O)Nc1ccc(C(F)(F)F)cc1 | . | . | . | . | 13*
COCC(=O)Nc1ccc2c(c1)OC[C@@H](C)N(C(=O)COC)C[C@@H](C)[C@H](OC)CN(C)C2=O | . | . | . | . | 0
CCC(=O)N1C[C@H](C)[C@@H](OC)CN(C)C(=O)c2cc(NC(=O)C3CCOCC3)ccc2OC[C@@H]1C | . | . | . | . | 0
Oc1ccc2ccccc2c1C=Nc1cc(C(F)(F)F)ccc1N1CCCC1 | -1 | -5 | -9 | 95* | .
CNc1ccc(Br)cc(C(=O)/C=C/c2cccc(OC)c2)c1=O | 1 | 4 | -23 | -6 | .
Cc1ccc(NC(=O)COC(=O)c2cccnc2)c(C)c1 | -1 | 2 | -16 | -6 | 0
Fc1cccc(C=NNC(=S)Nc2ccccc2Cl)c1 | . | 1 | . | 93* | .
SMILES | PfHsp40 yeast | Sa RN4220 lethal | PrP UTR inh | ugtP null kill | TcdB GH inh
O=C(O)c1ccc2c(c1)N(Cc1cccc(F)c1)C(=O)CS2 | 0 | 2 | -6 | 8 | 21*
CN(C)C(=O)c1ccc(-c2ccc3c(c2)[C@H]2[C@H](CCN2C(=O)Cc2ccccn2)[C@@H](CO)N3C)cc1 | . | . | . | . | -1
c1ccc(Cn2ccc(-c3cnc(-c4ccccc4)s3)n2)cc1 | 69* | -5 | -52 | 14 | .
COC(=O)C[C@@H]1CC[C@@H]2[C@H](COc3ccc(NC(=O)NC(C)C)cc3C(=O)N2C)O1 | . | . | . | . | -2
O=C(C[C@H]1CC[C@@H](NC(=O)NC2CCCCC2)[C@H](CO)O1)NCc1ccc(Cl)cc1 | . | . | . | . | 0
CN1CC2C3C(=O)N(Cc4ccccc4)C(=O)C3[C@](C)(C1=O)N2C(=O)c1ccc(Br)cc1 (stereo partly drawn) | . | 3 | . | 2 | .
COc1ccc(-c2sc3cc4c(cc3c2C#CCO)OCO4)cc1 | -1 | 5 | -3 | -12 | .
Cc1cccc(OCc2nc(C#N)c(NCc3ccc4c(c3)OCO4)o2)c1 | 29* | 0 | -8 | -14 | .
